Reference: PubChem BioAssay (NCATS)
Records with an inconclusive call do not appear. Unmarked numbers belong to inactive results. Activity calls are given as the source filed them. The call rests on the fitted dose curve; in most records, active means well fitted cell-killing curve with a large enough effect; inconclusive means small, poorly fitted or top-dose-only effect, or effect the other way; inactive means no such curve, though single readings can be large or run the other way.

Experiment: Quantitative High-Throughput drug screen in 47 multiple myeloma cell lines against the NCATS MIPE library collection: MM1R_ATCC cell viability assay (AID 1918981); further: nearly all actives have a fitted effect of over 35% in size
Details: MM1R multiple myeloma cells, CellTiter-Glo viability, 48 h; series mostly up to 45.8 µM; viability (% of control): at the top concentration
Description: PI: Beverly A. Mock Ph.D.
Laboratory of Cancer Biology and Genetics,
Center for Cancer Research, National Cancer Institute,
National Institute of Health, Bethesda, Maryland
Drug resistance and disease progression are common in multiple myeloma (MM) patients, underscoring the need for new therapeutic combinations. […] We hypothesized that effective combinations would reduce MYC expression and enhance p16 activity. […] These preclinical data identify potentially useful drug combinations for evaluation in drug-resistant MM and reveal potential mechanisms of combined drug sensitivity.
Described herein is the primary MIPE qHTS used to cherrypick compounds. Validated compounds were then further tested for potential synergistic activiy.
[1] Peat TJ, Gaikwad SM, Dubois W, Gyabaah-Kessie N, Zhang S, Gorjifard S, Phyo Z, Andres M, Hughitt VK, Simpson RM, Miller MA, Girvin AT, Taylor A, Williams D, D'Antonio N, Zhang Y, Rajagopalan A, Flietner E, Wilson K, Zhang X, Shinn P, Klumpp-Thomas C, McKnight C, Itkin Z, Chen L, Kazandijian D, Zhang J, Michalowski AM, Simmons JK, Keats J, Thomas CJ, Mock BA. Drug combinations identified by high-throughput screening promote cell cycle transition and upregulate Smad pathways in myeloma. Cancer Lett. 2023 Aug 1;568:216284. doi: 10.1016/j.canlet.2023.216284. Epub 2023 Jun 24. PMID: 37356470; PMCID: PMC10408729.
SEQUENCE No. (e.g., 1, 2, 3, etc.); […] (e.g., Cells, Incubation, Reagent, etc.); VALUE and DESCRIPTION.
1; Cells; 5 uL; white, solid bottom 1536-well Greiner assay plate.
2; Compounds; 23 nL; Kalypsis pin tool (Wako USA) equipped with a 1536-well pin head to transfer to the assay plates.
3; Incubation; 48 hours; 37C incubation.
4; Reagent;5uL; CellTiter Glo (Promega).
5; Detector; 425V; Luminescence; Viewlux PerkinElmer.
NOTES (numbers refer to Sequence numbers above)
1. The cell-based screening methods employed in this study were like those previously published. Briefly, the corresponding myeloma cell lines were screened in 1,536-well plates with 500 cells, 5-uL per well for inhibition of cell viability (assessed by measuring ATP levels with CellTiterGlo).
2. NCATS MIPE 4.0 library of approved and investigational drugs were added using the Kalypsis pin tool. Wells treated with DMSO only for 100% viability and media only for 0% viability were used as controls.
3. The assay plates were covered and incubated for 48 hours in a 37C, 5% CO2 incubator with controlled humidity.
4. After 48 hours, CellTilter-GloTM luminescent substrate mix (Promega) reagent was added to the assay plate and plates we incubated for 5 min at room temperature.
5. Signal was measured as median relative luminescence units on a ViewLux (PerkinElmer) multiplate reader.
[1] Heske CM, Davis MI, Baumgart JT, Wilson K, Gormally MV, Chen L, Zhang X, Ceribelli M, Duveau DY, Guha R, Ferrer M, Arnaldez FI, Ji J, Tran HL, Zhang Y, Mendoza A, Helman LJ, Thomas CJ. Matrix Screen Identifies Synergistic Combination of PARP Inhibitors and Nicotinamide Phosphoribosyltransferase (NAMPT) Inhibitors in Ewing Sarcoma. Clin Cancer Res. 2017 Dec 1;23(23):7301-7311. doi: 10.1158/1078-0432.CCR-17-1121. Epub 2017 Sep 12. PMID: 28899971; PMCID: PMC6636827.
Potency means the concentration at half of the fitted maximal effect.

Compound | viability (% of control) | Potency
CCn1cc(C(=O)O)c(=O)c2cc(F)c(N3CCN(C)CC3)cc21 | 105% | 
CC(C)C1CCC(C(=O)N[C@H](Cc2ccccc2)C(=O)O)CC1 (stereo not given in full) | 90.9% | 
O=C(O)c1cccnc1 | 130% | 
C[C@]12C=CC(=O)C=C1CC[C@@H]1[C@@H]2C(=O)C[C@@]2(C)[C@H]1CC[C@]2(O)C(=O)CO | 119% [at 23.2 µM] | 
O=C(N[C@H](CO)[C@H](O)c1ccc([N+](=O)[O-])cc1)C(Cl)Cl | 130% | 
NC(=O)N1c2ccccc2CC(=O)c2ccccc21 | 140% | 
COC(c1ccccc1)(c1ccccc1)[C@H](Oc1nc(C)cc(C)n1)C(=O)O | 124% | 
CCOCC(O)COc1ccc(NC(=O)CC[S+](C)C)cc1 (stereo not given) | 102% | 
CCN[C@H]1C[C@H](C)S(=O)(=O)c2sc(S(N)(=O)=O)cc21 | 126% | 
CC(C)NCC(O)c1ccc(NS(C)(=O)=O)cc1 (stereo not given) | 135% | 
COc1ccc(-c2ccc3cc(C(=O)O)ccc3c2)cc1C12CC3CC(CC(C3)C1)C2 |  | 7.43 µM (active)
O=C(NCC1CN(c2ccc(N3CCOCC3=O)cc2)C(=O)O1)c1ccc(Cl)s1 (stereo not given) | 81.1% | 
COc1cc2ncnc(Nc3cccc(Cl)c3)c2cc1OC |  | 20.9 µM (active)
CCOC(=O)c1ccc(OC(=O)CCCCCN=C(N)N)cc1 | 118% | 
COc1nc(N)nc2c1ncn2[C@@H]1O[C@H](CO)[C@@H](O)[C@@H]1O | 105% | 
O=NN(CCCl)C(=O)NC1CCCCC1 | 152% | 
Cc1cc(NS(=O)(=O)c2ccc(N)cc2)no1 | 137% | 
CC(C)OC(=O)OCOP(=O)(CO[C@H](C)Cn1cnc2c(N)ncnc21)OCOC(=O)OC(C)C |  | 11.8 µM (active)
CO[C@@]12[C@H](COC(N)=O)C3=C(C(=O)C(C)=C(N)C3=O)N1C[C@@H]1N[C@@H]12 |  | 11.8 µM (active)
CC(=O)CC(c1ccccc1)c1c(O)c2ccccc2oc1=O (stereo not given) | 108% | 

Compound | viability (% of control) | Potency
CCCCS(=N)(=O)CCC(N)C(=O)O (stereo not given) | 123% | 
CCN1CCCC1CNC(=O)c1cc(S(N)(=O)=O)ccc1OC (stereo not given) | 118% | 
CCOC(=O)[C@H](CCc1ccccc1)N[C@H]1CS[C@H](c2cccs2)CN(CC(=O)O)C1=O |  | 18.7 µM (active)
COC(=O)Nc1nc2ccc(C(=O)c3ccccc3)cc2[nH]1 |  | 1.66 µM (active)
CC(C)(C)NC(=O)[C@H]1CC[C@H]2[C@@H]3CC[C@H]4NC(=O)C=C[C@]4(C)[C@H]3CC[C@]12C |  | 1.32 µM (active)
CCOC(=O)[C@H](CCc1ccccc1)N[C@H]1CCc2ccccc2N(CC(=O)O)C1=O |  | 20.9 µM (active)
CC1=CC(=O)c2ccccc2C1=O |  | 9.35 µM (active)
NC(N)=NC(N)=NCCc1ccccc1 |  | 16.6 µM (active)
COCCCOc1cc(C[C@@H](C[C@H](N)[C@@H](O)C[C@H](C(=O)NCC(C)(C)C(N)=O)C(C)C)C(C)C)ccc1OC | 106% | 
NS(=O)(=O)c1cc2c(cc1Cl)NC(C(Cl)Cl)NS2(=O)=O (stereo not given) | 111% | 
CC(=O)Oc1ccccc1C(=O)Nc1ncc([N+](=O)[O-])s1 |  | 19.1 µM (active)
O=C(O)C1CCCN(CCC=C(c2ccccc2)c2ccccc2)C1 (stereo not given) | 102% | 
O=S(=O)(O)CCS | 133% | 
O=C(O)c1cc(=O)[nH]c(=O)[nH]1 | 113% | 
CC[C@H](NC(C)C)[C@H](O)c1ccc(O)c2[nH]c(=O)ccc12 |  | 0.59 µM (active)
COc1cccc(N(C)C(=S)Oc2ccc3c(c2)CCCC3)n1 | 99.3% | 
CCCCc1oc2ccc(NS(C)(=O)=O)cc2c1C(=O)c1ccc(OCCCN(CCCC)CCCC)cc1 |  | 14.8 µM (active)
COc1ccc2cc3[n+](cc2c1OC)CCc1cc2c(cc1-3)OCO2 |  | 4.69 µM (active)
NC1(c2ccc(-c3nc4ccn5c(=O)[nH]nc5c4cc3-c3ccccc3)cc2)CCC1 |  | 5.26 µM (active)
O=S(=O)(c1cccc2cnccc12)N1CCCNCC1 | 113% | 
